Results on one compound are retold here after the supplement of paper PMC11732987, “Enantioselective OTUD7B fragment discovery through chemoproteomics screening and high-throughput optimisation” (Communications Chemistry, 2025).

Molecules are shown by their SMILES. Unmarked numbers belong to inactive results.

Holding throughout (experiment): log2 ratio of Biotin-Ahx-Ub-VS probe labelling (fragment/DMSO); higher = less target engagement (more negative = stronger competition), active = hit call of the paper (q ≤ 0.05, log2 ratio ≤ -1)
Common to all, as to conditions: compound concentration: 200 uM; treatment time: 3 h

In one test the target is T1, OTUD6B (UniProt Q8N6M0).
T1 sequence (whole entry): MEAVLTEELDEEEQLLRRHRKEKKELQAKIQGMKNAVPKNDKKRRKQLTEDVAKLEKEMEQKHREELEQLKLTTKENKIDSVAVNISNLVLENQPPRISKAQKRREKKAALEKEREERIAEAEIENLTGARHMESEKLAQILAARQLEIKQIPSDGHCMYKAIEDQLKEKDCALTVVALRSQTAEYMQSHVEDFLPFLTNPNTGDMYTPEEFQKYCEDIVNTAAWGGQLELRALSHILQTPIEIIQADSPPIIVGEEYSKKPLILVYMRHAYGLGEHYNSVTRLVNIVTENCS
The method in brief:
(§1)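 HEK293T lysate in Tris/CHAPS/IGEPAL buffer with protease inhibitors (495 µg per sample) was given fragment at 200 µM or vehicle for 3 h, in triplicate. It then received Biotin-Ahx-Ub-VS at 0.5 µM final for 1 h. Labelled DUBs were NeutrAvidin-enriched, digested with LysC and trypsin, and run by diaPASEF LC-MS/MS. Values are average log2 fragment/vehicle ratios by unpaired t-test on global-median-normalised Spectronaut quantities of proteins with ≥2 unique peptides.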

For a further test, the target named is T2, OTUD7B (UniProt Q6GQQ9).
T2 sequence (whole entry): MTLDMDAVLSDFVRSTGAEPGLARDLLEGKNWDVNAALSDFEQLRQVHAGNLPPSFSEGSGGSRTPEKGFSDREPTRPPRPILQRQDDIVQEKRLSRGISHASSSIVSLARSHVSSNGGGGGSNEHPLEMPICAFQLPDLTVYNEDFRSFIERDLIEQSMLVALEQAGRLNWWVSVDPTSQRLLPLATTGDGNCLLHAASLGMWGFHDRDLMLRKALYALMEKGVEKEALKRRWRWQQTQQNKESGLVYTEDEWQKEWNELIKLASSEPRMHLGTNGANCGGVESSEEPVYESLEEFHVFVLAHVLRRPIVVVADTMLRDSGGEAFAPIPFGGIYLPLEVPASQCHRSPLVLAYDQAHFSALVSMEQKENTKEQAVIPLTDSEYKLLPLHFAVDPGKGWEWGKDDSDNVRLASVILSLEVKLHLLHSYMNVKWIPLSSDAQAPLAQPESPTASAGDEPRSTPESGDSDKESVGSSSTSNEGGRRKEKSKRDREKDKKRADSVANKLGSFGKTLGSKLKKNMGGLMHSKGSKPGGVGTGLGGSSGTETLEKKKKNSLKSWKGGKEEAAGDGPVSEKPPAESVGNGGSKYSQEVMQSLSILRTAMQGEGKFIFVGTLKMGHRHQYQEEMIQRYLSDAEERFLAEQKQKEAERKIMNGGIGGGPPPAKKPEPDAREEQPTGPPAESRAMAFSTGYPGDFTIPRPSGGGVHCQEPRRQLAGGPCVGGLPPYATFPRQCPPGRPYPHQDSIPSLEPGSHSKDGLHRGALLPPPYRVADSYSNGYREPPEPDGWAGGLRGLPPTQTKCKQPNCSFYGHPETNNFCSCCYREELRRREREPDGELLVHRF
The method in brief: as §1

The target in a further test is PRPF8 (UniProt Q6P2Q9). The method in brief: as §1
The target of another test is T3, PSMD7 (UniProt P51665).
T3 sequence (whole entry): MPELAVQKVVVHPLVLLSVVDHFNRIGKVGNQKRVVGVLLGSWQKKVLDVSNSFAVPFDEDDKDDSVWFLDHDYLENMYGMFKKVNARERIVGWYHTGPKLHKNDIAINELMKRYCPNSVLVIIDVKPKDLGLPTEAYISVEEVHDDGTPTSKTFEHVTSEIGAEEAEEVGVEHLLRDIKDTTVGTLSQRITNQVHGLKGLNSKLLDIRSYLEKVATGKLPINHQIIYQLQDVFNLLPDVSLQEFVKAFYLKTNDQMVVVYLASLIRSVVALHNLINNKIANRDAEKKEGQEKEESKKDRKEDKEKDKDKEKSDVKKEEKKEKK
The method in brief:
as §1

In another test the target is UCHL1 (UniProt P09936). The method in brief: as §1
Another test has as its target T4, UCHL3 (UniProt P15374).
T4 sequence (whole entry): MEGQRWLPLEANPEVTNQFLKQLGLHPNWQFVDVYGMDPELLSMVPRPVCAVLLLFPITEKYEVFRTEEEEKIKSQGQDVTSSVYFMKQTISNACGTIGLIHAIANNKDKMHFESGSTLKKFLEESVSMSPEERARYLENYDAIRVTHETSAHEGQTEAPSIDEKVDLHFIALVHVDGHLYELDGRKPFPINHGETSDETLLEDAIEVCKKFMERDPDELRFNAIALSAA
The method in brief: as §1

The target of another test is T5, UCHL5 (UniProt Q9Y5K5).
T5 sequence (whole entry): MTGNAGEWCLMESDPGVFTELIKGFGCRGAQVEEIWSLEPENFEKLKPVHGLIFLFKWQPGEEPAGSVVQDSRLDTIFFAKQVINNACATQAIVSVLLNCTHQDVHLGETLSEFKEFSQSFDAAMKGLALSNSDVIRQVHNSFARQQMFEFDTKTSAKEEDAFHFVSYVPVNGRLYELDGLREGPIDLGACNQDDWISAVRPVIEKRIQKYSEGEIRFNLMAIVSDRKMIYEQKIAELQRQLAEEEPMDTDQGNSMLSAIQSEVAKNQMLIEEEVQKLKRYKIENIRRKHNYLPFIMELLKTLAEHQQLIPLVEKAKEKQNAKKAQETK
The method in brief: as §1

Another test addresses USP10 (UniProt Q14694). The method in brief:
as §1

For the next test, the target named is T6, USP15 (UniProt Q9Y4E8).
T6 sequence (whole entry): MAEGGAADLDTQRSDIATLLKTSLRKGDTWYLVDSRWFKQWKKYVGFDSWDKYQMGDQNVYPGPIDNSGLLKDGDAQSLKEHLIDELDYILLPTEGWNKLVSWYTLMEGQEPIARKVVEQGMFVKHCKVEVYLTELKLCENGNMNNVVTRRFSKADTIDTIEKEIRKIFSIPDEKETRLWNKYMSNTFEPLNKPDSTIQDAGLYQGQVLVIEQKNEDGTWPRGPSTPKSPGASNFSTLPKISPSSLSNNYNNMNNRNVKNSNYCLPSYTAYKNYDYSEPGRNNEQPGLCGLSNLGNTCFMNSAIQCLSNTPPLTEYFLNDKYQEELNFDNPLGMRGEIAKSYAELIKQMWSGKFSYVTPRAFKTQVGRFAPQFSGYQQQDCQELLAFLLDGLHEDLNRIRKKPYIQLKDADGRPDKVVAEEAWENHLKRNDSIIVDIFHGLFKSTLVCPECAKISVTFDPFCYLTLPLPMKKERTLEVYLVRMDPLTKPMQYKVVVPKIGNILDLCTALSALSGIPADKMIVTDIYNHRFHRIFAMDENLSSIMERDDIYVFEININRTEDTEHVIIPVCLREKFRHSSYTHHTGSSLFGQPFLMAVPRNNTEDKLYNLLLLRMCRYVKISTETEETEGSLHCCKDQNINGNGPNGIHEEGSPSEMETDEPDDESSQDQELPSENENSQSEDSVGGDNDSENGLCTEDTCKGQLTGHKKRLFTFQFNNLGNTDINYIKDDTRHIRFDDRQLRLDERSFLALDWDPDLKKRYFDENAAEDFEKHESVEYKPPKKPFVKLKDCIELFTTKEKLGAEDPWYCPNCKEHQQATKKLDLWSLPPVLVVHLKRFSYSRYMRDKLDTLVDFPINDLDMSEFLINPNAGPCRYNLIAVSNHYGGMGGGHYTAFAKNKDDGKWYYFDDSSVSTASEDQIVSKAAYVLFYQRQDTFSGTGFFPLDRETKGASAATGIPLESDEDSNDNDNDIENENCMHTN
The method in brief:
as §1

For another test, the target named is USP16 (UniProt Q9Y5T5). The method in brief:
as §1

Chain of USP16 (Q9Y5T5 whole entry, looked up): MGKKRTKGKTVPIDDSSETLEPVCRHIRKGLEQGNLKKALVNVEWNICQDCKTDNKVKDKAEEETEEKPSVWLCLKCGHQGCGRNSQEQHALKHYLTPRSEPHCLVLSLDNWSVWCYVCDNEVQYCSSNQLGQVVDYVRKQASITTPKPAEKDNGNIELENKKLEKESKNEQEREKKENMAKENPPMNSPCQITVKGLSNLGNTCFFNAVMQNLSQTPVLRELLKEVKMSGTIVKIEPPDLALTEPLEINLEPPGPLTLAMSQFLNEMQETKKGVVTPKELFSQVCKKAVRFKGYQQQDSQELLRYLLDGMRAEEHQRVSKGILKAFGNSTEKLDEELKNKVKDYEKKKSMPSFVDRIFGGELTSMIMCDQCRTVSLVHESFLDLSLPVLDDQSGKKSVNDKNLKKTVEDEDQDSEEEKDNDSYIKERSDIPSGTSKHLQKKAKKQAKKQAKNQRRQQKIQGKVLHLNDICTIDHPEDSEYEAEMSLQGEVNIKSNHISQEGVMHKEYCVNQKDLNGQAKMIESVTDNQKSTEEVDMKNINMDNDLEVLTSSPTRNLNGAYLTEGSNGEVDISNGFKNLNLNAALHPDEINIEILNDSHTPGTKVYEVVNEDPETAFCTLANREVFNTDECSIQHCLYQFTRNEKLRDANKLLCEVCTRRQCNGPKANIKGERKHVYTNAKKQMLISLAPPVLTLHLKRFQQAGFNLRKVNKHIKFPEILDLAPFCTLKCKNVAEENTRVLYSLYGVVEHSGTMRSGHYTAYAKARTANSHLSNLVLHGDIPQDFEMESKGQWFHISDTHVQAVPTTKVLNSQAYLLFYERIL
Chain of USP10 (Q14694 whole entry): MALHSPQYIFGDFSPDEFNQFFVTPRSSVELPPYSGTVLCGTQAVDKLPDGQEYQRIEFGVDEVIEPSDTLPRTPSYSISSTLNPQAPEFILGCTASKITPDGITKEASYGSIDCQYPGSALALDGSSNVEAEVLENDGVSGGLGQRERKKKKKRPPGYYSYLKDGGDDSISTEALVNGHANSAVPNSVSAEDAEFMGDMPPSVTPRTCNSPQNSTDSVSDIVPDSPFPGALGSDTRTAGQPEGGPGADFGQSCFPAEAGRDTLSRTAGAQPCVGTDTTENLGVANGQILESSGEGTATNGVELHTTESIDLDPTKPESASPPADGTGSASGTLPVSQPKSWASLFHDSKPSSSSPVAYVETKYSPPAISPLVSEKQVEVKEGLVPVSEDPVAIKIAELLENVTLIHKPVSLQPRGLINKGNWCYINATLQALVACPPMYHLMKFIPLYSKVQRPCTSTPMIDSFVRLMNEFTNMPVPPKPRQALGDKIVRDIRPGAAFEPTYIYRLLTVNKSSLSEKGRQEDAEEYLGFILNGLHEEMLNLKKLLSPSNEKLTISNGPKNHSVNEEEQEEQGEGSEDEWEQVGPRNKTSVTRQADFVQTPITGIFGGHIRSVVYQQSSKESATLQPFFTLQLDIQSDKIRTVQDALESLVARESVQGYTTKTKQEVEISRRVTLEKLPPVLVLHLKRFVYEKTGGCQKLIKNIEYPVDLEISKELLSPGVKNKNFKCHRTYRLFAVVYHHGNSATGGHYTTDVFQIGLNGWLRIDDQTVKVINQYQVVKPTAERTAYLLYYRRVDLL
Chain of UCHL1 (P09936 whole entry, looked up): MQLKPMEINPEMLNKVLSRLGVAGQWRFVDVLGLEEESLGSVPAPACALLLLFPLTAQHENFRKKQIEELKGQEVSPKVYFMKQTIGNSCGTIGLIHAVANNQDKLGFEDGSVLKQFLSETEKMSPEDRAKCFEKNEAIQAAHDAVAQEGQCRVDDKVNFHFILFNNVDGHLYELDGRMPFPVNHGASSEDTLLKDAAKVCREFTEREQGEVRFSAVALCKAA

With `O=C(CCl)N1CCN2C(=O)CCC2C1` (stereo not given), the “log2 ratio of Biotin-Ahx-Ub-VS probe labelling” value in the test with OTUD6B was -0.158; with OTUD7B, -0.49; with PRPF8, -0.164; with PSMD7, -0.288; with UCHL1, -1.64 (active); with UCHL3, 0.118. The “log2 ratio of Biotin-Ahx-Ub-VS probe labelling” value in the test with UCHL5 was -0.0709; with USP10 it was -0.195; with USP15, -0.15; in the test with USP16, 0.00152.
